From PubChem
USP7 inh – inhibitors of human USP7 deubiquitinase; 0.3% of 47,000 active; AID 1645854, 2021; inhibition, % at 20 µM; purified USP7, Ub-rhodamine cleavage fluorescence; Ubiquitin carboxyl-terminal hydrolase 7 (Homo sapiens), Q93009
UCHL1 block – inhibitors of human UCHL1 deubiquitinase; inhibition, % at 20 µM; Ubiquitin carboxyl-terminal hydrolase isozyme L1 (Homo sapiens), P09936; AID 1645859, 2021; 0.2% of 47,000 active; purified UCHL1, Ub-rhodamine cleavage fluorescence
USP10 block – inhibitors of human USP10 deubiquitinase; inhibition, % at 20 µM; 1.1% of 47,000 active; Ubiquitin carboxyl-terminal hydrolase 10 (Homo sapiens), Q14694; purified USP10, Ub-rhodamine fluorescence, 60 min; AID 1645856, 2021
USP8 block – inhibitors of human USP8 deubiquitinase | Ubiquitin carboxyl-terminal hydrolase 8 (Homo sapiens), P40818 | purified USP8, Ub-rhodamine cleavage fluorescence, 30 min | inhibition, % at 20 µM | 4.2% of 47,000 active | AID 1645853, 2021
USP17 inh – inhibitors of human USP17 deubiquitinase; purified USP17, Ub-rhodamine cleavage fluorescence, 3 h; inhibition, % at 50 µM; 6.5% of 47,000 active; AID 1645855, 2021
Target sequence (A8MUK1 whole entry, looked up): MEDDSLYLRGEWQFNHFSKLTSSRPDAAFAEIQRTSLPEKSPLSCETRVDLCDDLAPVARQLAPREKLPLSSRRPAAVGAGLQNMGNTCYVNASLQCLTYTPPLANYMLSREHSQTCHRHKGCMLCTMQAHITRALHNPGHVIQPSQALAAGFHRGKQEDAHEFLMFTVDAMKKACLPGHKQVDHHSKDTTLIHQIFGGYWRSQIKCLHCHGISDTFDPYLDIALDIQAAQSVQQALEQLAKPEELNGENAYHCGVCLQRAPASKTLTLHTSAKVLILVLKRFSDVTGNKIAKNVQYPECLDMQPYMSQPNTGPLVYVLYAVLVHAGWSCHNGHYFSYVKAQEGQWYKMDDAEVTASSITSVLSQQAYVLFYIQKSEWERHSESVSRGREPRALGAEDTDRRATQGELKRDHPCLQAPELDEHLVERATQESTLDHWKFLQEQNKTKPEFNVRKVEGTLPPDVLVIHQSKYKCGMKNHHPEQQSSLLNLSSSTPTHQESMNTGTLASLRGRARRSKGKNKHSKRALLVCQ
USP30 block – inhibitors of human USP30 deubiquitinase; 5.3% of 47,000 active; inhibition, % at 25 µM; Ubiquitin carboxyl-terminal hydrolase 30 (Homo sapiens), Q70CQ3; purified USP30, Ub-rhodamine cleavage fluorescence
Large screens that a line does not name were inactive. Shown are actives, neighbours in structure and some others; about 13% of the full set was active somewhere. Cut-off read from the data, not from the text of the source: active = inhibition above about 30%; inactive = the rest.

C/C=C/C=C/C=C/C(=O)O[C@@H]1C=C2COC(=O)[C@]2(O)[C@@]2(C)CCCC(C)(C)C12 (some centres not stated)	none
O=C(COc1cccc2c1CCN(Cc1cccnc1)C2=O)Nc1ccc2c(c1)OCCO2	USP17 inh 59
Cc1ccc(C(=O)N2CCc3cc(-c4nc(NC(=O)CN5CCCC5)sc4C)ccc32)cc1	none
N#Cc1ccc(NC(=O)COc2ccc3oc4ccccc4c3c2)cc1	USP17 inh 45
CCOC(=O)c1cc2c(ccn2C)n1CC(=O)N(Cc1ccc(OC)cc1)c1ccc(F)cc1	none
O=S(=O)(C1CC1)N1CCC(Oc2cc(N3CCCC3)ncn2)C1 (configuration not stated)	none
Cc1cc2nc(CSc3ccccc3NC(=O)Nc3ccc4c(c3)OCO4)cc(=O)n2o1	none (no result: USP17 inh)
O=C(CSc1nc2scc(-c3ccco3)c2c(=O)n1-c1ccccc1)Nc1nsc(-c2ccccc2)n1	none
O=C1CC(O)C(O)c2cccc(O)c21 (configuration not stated)	USP8 block 76.5, USP17 inh 90.5
Cc1cc2c3c([nH]c2cc1S(=O)(=O)N1CCCCC1C)CCCC3=O (configuration not stated)	USP17 inh 37
O=C(COC(=O)c1ccc2c(=O)n3c(nc2c1)CCCCC3)NCC1CCCCC1	USP17 inh 55, USP30 block 65
COc1cccc(C(=O)Nc2nc(-c3nnn(-c4ccc(C)c(F)c4)c3C)ns2)c1	USP10 block 47.5, USP8 block 55.7, USP17 inh 61.5, USP30 block 95.0
COc1ccc(C(=O)NCCc2nnc3ccc(SCC(=O)NCc4ccc(F)cc4)nn23)cc1	USP17 inh 46, USP30 block 52
O=C1c2c(O)ccc(O)c2C2(Oc3cccc4cccc(c34)O2)C2OC12 (configuration not stated)	UCHL1 block 45, USP8 block 39, USP17 inh 97, USP30 block 89
Cc1ccc2[nH]c(=O)c(-c3noc(CCC(=O)NC4CCCC4)n3)cc2c1	none
COc1cccc(-n2ccc(=O)c(-c3nc(-c4cccc(C)c4)no3)n2)c1	none
N#Cc1cccc(NC(=O)Cn2cccc(-c3nc(-c4ccccc4)no3)c2=O)c1	none
Cc1ccc(Nc2ncc(C(=O)NCCCN3CCN(c4cccc(Cl)c4)CC3)c3ccccc23)cc1Cl	none
COCCCNC(=O)Cn1c(=O)n(Cc2ccc(C(=O)NCCc3ccc(OC)c(OC)c3)cc2)c(=O)c2ccccc21	none
Cc1ccc(S(=O)(=O)N(CC(=O)Nc2ccc(C(C)C)cc2)C2CCCCC2)cc1	none
Cc1ccc(C(=O)N2CCc3cc(-c4csc(NC(=O)Cn5nnc6ccccc65)n4)ccc32)cc1	USP8 block 57, USP17 inh 43
O=C(CN1CCOCC1)Nc1nc(-c2ccc3c(c2)CCN3C(=O)c2ccccc2F)cs1	USP17 inh 30
COc1cccc(-c2nc(CSCC(=O)N3CCN(c4cccc(C)c4)C(C)C3)c(C)o2)c1 (configuration not stated)	none
O=C(NCCc1nc2ccccc2[nH]1)c1cc2ccccc2o1	none
CN(C(=O)c1cccs1)c1nc2c(s1)CCc1occc1-2	USP17 inh 37
O=C(NCCCc1nc2ccccc2n1Cc1c(F)cccc1Cl)c1ccco1	USP17 inh 34
FC(F)(F)c1cc(C(F)(F)F)c2ccc(N3CCC4(CC3)OCCO4)nc2n1	USP17 inh 30
CC1Cc2ccccc2N1S(=O)(=O)c1cccc(C(=O)OCC(=O)Nc2cc(F)ccc2F)c1 (configuration not stated)	none
N[C@@H](Cc1ccccc1)C(=O)N1CCC2(CC1)CN(C(=O)c1ccc(Cl)cc1)CCO2	USP17 inh 46.1, USP30 block 68.5
CS(=O)(=O)Nc1ccc2c(c1)nc1n2CCN(C2CCCC2)C1	none
COc1cc(N2CCC3(CCN(C(=O)c4cccnc4)CC3)C2)ncn1	none
Fc1ccc(CSc2nnc(-c3ccccn3)n2Cc2ccco2)cc1	none
COc1cc(=O)c(C(=O)Nc2ccc(C#N)cc2)nn1-c1cccc(F)c1	USP8 block 61.8, USP17 inh 64.5
